LDHA inh: LDHA (human) enzyme inhibition. P00338. purified LDHA, NADH/diaphorase-resazurin fluorescence; active compounds read low. activity change, % (values are at about 110 or 230 µM). 480,000 compounds, 0.15% hits; in the data active = activity change below about -30%; inconclusive = mostly about -25% to -30%;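 note: plate controls were DMSO wells for no effect and wells without enzyme for full effect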
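Human LDH5 at 2 nM final in Tris HCl pH 7.4 with 0.06 mM NADH and 0.2 mM pyruvate, reacted 5 minutes at room temperature. Remaining NADH coupled via diaphorase/resazurin; resorufin fluorescence read at 0 and 20 minutes, normalized to enzyme-free and DMSO wells.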
Pin1 inhibitor: blocks the human prolyl isomerase Pin1. Pin1 FP peptide displacement, HiFluor488, 10 min. Potency, µM (top dose mostly 115 µM), for inactives: at the top dose activity, negative = inhibition, most hits filed as inhibitors. 390,000 compounds, 0.009% hits. AID 504891; active = well fitted inhibition curve with a large enough effect in the polarisation, with a control signal flat, not every such curve was filed as active; inconclusive = small, poorly fitted or top-dose-only effect, or effect the other way, or a change in a side signal; inactive = no such curve, though single readings can be large or run the other way; the % refers to the polarisation; note: potency is the fitted concentration of half-maximal effect; % is set by controls: 0 for no effect and ±100 for the full control effect
Target sequence (Q13526 whole entry, looked up): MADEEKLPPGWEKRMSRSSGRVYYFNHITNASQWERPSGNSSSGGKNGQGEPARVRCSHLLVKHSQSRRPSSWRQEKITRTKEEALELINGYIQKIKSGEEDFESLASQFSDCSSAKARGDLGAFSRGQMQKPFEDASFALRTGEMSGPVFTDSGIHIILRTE
PGK inhibitor: T. brucei PGK inhibition | P07378 | PGK/GAPDH coupled, Kinase-Glo luminescence, 60 min | Potency, µM (highest dose often 57.5 µM), for inactives: at the top dose activity change, negative = inhibition, most hits filed as inhibitors | 380,000 compounds, 0.043% hits | AID 602233; note: potency is the fitted concentration of half-maximal effect; % is set by controls: 0 for no effect and ±100 for the full control effect; nearly all actives have a fitted effect of over 60% in size
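Luminescent ATP detection (Kinase-Glo Plus) follows a 60-minute room-temperature incubation, with wells lacking PGK as controls. Buffer: 100 mM TEA (pH 7.6), 5 mM MgCl2, 0.01% Tween-20. Coupling enzyme GAPDH (100 nM final) supplies unstable 1,3-BPG in-well.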
Vif-APOBEC3G blk: blocks the Vif interaction with human APOBEC3G; HeLa A3G-eYFP + Vif (tagged APOBEC3G with the HIV-1 protein that degrades it), YFP fluorescence, overnight; Potency, µM (doses to about 46.1 µM), for the others: top-dose activity, negative = active, usual class: inhibitors; 410,000 compounds, 0.076% hits; note: potency is the fitted concentration of half-maximal effect; % is set by controls: 0 for no effect and ±100 for the full control effect; nearly all actives have a fitted effect of over 60% in size
Target sequence (Q9HC16 whole entry, looked up): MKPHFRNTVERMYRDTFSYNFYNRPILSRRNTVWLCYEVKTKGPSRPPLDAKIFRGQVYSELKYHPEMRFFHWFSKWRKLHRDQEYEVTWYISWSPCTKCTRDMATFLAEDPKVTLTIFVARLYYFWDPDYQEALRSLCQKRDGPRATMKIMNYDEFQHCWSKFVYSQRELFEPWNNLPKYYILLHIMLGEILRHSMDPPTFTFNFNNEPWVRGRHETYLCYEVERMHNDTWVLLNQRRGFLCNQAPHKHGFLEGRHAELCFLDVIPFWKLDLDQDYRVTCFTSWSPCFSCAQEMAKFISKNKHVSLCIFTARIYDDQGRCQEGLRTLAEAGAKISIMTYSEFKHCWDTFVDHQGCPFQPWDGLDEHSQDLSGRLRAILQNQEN
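HeLa cells stably expressing Vif and C-terminally eYFP-tagged A3G, seeded overnight at 37 deg C, then exposed to compound by pintool overnight at 37 deg C. Rise in yellow fluorescence (Ex 488/Em 500-530, Acumen) marks blocked Vif-driven A3G degradation.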
Vif-A3F inh: Vif-A3F binding inhibition; HeLa A3F-eYFP + Vif (tagged APOBEC3F with the HIV-1 protein that degrades it), YFP fluorescence increase; 390,000 compounds, 0.2% hits; Potency, µM (doses to about 46.1 µM), for the others: top-dose activity, negative = active; AID 602313; note: potency is the fitted concentration of half-maximal effect; % of control where 0% means no effect; nearly all actives have a fitted effect of over 65% in size
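Fluorescence increase (Ex 488/Em 500-530) after overnight compound treatment at 37 deg C flags inhibition of Vif-driven A3F-eYFP loss in stable HeLa A3F-eYFP/Vif cells seeded overnight beforehand.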
mIDH1 inhibitor: blocks human mutant IDH1 R132H enzyme | O75874 | IDH1-R132H enzyme, NADPH consumption, diaphorase/resazurin fluorescence | Potency, µM (series often up to 76.6 µM), inactives show at the highest dose activity change, negative = inhibition, hits mostly inhibitors | 390,000 compounds, 0.093% hits | AID 602179; note: potency is the fitted concentration of half-maximal effect; % is set by controls: 0 for no effect and ±100 for the full control effect; nearly all actives have a fitted effect of over 65% in size
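IDH1-R132H (0.5 ug/mL dispensed) in pH 7.5 Tris buffer was preincubated 30 min with compound, then given a substrate mix of 0.016 mM NADPH and 2 mM alpha-KG for 80 min at room temperature; remaining NADPH was read by diaphorase/resazurin fluorescence.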
* hit, by the source's call. A selection: hits, their analogues and other compounds. The true share with any hit is near 0.49%. Unless noted, calls come from the whole dose curve; as a rule, active = well fitted curve in the direction sought with a large enough effect; inconclusive = small, poorly fitted or top-dose-only effect, or another doubt; inactive = no such curve, though single readings can be large; an effect the other way counts as inactive or inconclusive.

For O=C(O)c1ccc(C[n+]2c(-c3ccccc3)csc2Nc2ccccc2)cc1 the results were LDHA inh -9, Pin1 inhibitor -2%, PGK inhibitor 15%, Vif-APOBEC3G blk 0%, Vif-A3F inh -3% and mIDH1 inhibitor -21%.
For COc1ccc(OC)c(-c2c3cc(O)c(=O)cc-3oc3cc(O)c(O)cc23)c1 the results were LDHA inh 1, Pin1 inhibitor inconclusive, PGK inhibitor inconclusive, Vif-APOBEC3G blk 1%, Vif-A3F inh -17% and mIDH1 inhibitor 40µM*.
Cc1occc1C(=O)N/N=C/c1ccc(N(C)C)cc1 was read as LDHA inh 1, Pin1 inhibitor -7%, PGK inhibitor 25µM*, Vif-APOBEC3G blk -5%, Vif-A3F inh 5% and mIDH1 inhibitor 7%.
`COc1ccc(OC)c2sc(NC(=O)CCSc3ccccc3)nc12` gave LDHA inh -3, Pin1 inhibitor 3%, PGK inhibitor -5%, Vif-APOBEC3G blk 0%, Vif-A3F inh -3% and mIDH1 inhibitor 6%.
`O=C(O)CCCNc1cc(N2CCN(C(=O)c3ccco3)CC2)c2noc3c2c1C(=O)c1ccccc1-3` gave LDHA inh 2, Pin1 inhibitor inconclusive, PGK inhibitor -20%, Vif-APOBEC3G blk 22µM*, Vif-A3F inh inconclusive and mIDH1 inhibitor -3%.
For O=C(N/N=C/c1cccs1)C(c1ccccc1)c1ccccc1 the results were LDHA inh 6.
For Cc1nn(CN2CCN(S(=O)(=O)c3ccccc3Cl)CC2)c(=O)c2ccccc12 the results were LDHA inh 3.
`COC(=O)c1ccc(-c2ccc(/C=C(/C#N)c3nc4ccc(C)cc4[nH]3)o2)c(C)c1` gave LDHA inh 1.
Cc1cc(NC(=O)Nc2nnc(N(C)Cc3ccccc3)s2)ccc1Br was read as LDHA inh -13, Pin1 inhibitor 8%, PGK inhibitor -9%, Vif-APOBEC3G blk 13µM*, Vif-A3F inh inconclusive and mIDH1 inhibitor 1%.
Nc1ccc2nc3c(=O)n(CCc4ccccc4)c(=O)[nH]c3nc2c1 was read as LDHA inh 26, PGK inhibitor 11%, Vif-APOBEC3G blk inconclusive, Vif-A3F inh inconclusive and mIDH1 inhibitor 13%.
For COc1ccc2[nH]cc(/C=C/c3cc[n+](C)cc3)c2c1 the results were LDHA inh 8, Pin1 inhibitor inconclusive, Vif-APOBEC3G blk 11µM*, Vif-A3F inh 13µM* and mIDH1 inhibitor 0%.
Screening COc1cc(OC)c(OC)cc1/C=C1\CC(C)C/C(=C\c2cc(OC)c(OC)cc2OC)C1=O (configuration not stated) returned LDHA inh -6, Pin1 inhibitor inconclusive, PGK inhibitor -2%, Vif-APOBEC3G blk inconclusive, Vif-A3F inh 22µM* and mIDH1 inhibitor -21%.
Screening O=C(O)C1Nc2ccc(Br)cc2C2C=CCC12 (configuration not stated) returned LDHA inh -2, PGK inhibitor 32µM*, Vif-APOBEC3G blk 3%, Vif-A3F inh 5% and mIDH1 inhibitor -6%.
COc1cc(N=c2ssnc2Cl)c(OC)cc1Cl was read as LDHA inh 4, Pin1 inhibitor -12%, PGK inhibitor -10%, Vif-APOBEC3G blk -10%, Vif-A3F inh -8% and mIDH1 inhibitor 46µM*.
For COC(=O)C1C2CC3c4[nH]c5cc(OC)ccc5c4CCN3CC2CC(OC2CCCCO2)C1OC (configuration not stated) the results were LDHA inh 8, PGK inhibitor 4%, Vif-APOBEC3G blk -9%, Vif-A3F inh 11µM* and mIDH1 inhibitor 4%.
Cc1ccc2cc(C(c3nnnn3C3CCCC3)N(Cc3ccco3)Cc3cccs3)c(=O)[nH]c2c1 (configuration not stated) was read as LDHA inh -2, Pin1 inhibitor 27%, PGK inhibitor -6%, Vif-APOBEC3G blk 1%, Vif-A3F inh 2% and mIDH1 inhibitor 2%.
Screening COc1ccc2c(C)cc(SCC(=O)N3CCOCC3)nc2c1 returned LDHA inh 7, Pin1 inhibitor inconclusive, PGK inhibitor inactive, Vif-APOBEC3G blk inconclusive, Vif-A3F inh 25µM* and mIDH1 inhibitor 2%.
`Cc1ccc2nc(/C(C#N)=C/c3ccc(-c4cccc([N+](=O)[O-])c4)o3)[nH]c2c1` gave LDHA inh -12, Pin1 inhibitor 74%, PGK inhibitor -1%, Vif-APOBEC3G blk -23%, Vif-A3F inh 10µM* and mIDH1 inhibitor 6%.
Screening COc1ccc(C2=CC(c3ccc(N(C)C)cc3)n3nnnc3N2)cc1 (configuration not stated) returned LDHA inh 6, Pin1 inhibitor inconclusive, PGK inhibitor -8%, Vif-APOBEC3G blk inconclusive, Vif-A3F inh 11µM* and mIDH1 inhibitor 18%.
`O=C(COc1ccc(F)cc1)Nc1nnc(C2CC2)s1` gave LDHA inh -8, Pin1 inhibitor -1%, PGK inhibitor -3%, Vif-APOBEC3G blk 1%, Vif-A3F inh -2% and mIDH1 inhibitor -2%.
For COc1ccc(S(=O)(=O)NNS(=O)(=O)c2ccc(OC)c(OC)c2)cc1OC the results were LDHA inh -81* and Vif-APOBEC3G blk 0%.
COc1cccc(C2=CC(c3ccccc3)n3nnnc3N2)c1 (configuration not stated) was read as LDHA inh -6, Pin1 inhibitor -13%, Vif-APOBEC3G blk inconclusive, Vif-A3F inh -1% and mIDH1 inhibitor 7%.
`CC(C)C(C)NC(=O)COc1ncnc2ccc(Br)cc12` (configuration not stated) gave LDHA inh 4.
`O=C(Nc1c(-c2ccccc2)nc2ccccn12)c1cccc(F)c1` gave LDHA inh -31*, Pin1 inhibitor -13%, PGK inhibitor -6%, Vif-APOBEC3G blk -7%, Vif-A3F inh 1% and mIDH1 inhibitor 8%.
For O=C(NN1CCOCC1)c1ccn(COc2c(Cl)cccc2Cl)n1 the results were LDHA inh -4.
N#C/C(=C/c1ccc(N2CCCCCC2)o1)c1ccc(F)cc1 was read as LDHA inh 11, Pin1 inhibitor inconclusive, PGK inhibitor -11%, Vif-APOBEC3G blk inconclusive, Vif-A3F inh 28µM* and mIDH1 inhibitor -8%.
O/N=C(/Cc1ccccc1)c1ccc(O)cc1O was read as LDHA inh 1.
Cn1c(/C=C/c2c[nH]c3ccccc23)nc2ccccc2c1=O was read as LDHA inh -15.
For c1ccc(-c2cc(-c3ccccc3)n(-c3ccccc3)n2)cc1 the results were LDHA inh 0.
Screening COC(=O)c1ccc(OC(=O)C2(c3ccccc3)CCC2)cc1 returned LDHA inh 1.
